Experimental data taken from the supplement of paper PMC10849652.
About 7,900 targets were measured; listed, in parts, are those with a hit and a random draw of the rest. About 0.6% of all pairs of compound and target were hits. Unmarked numbers belong to inactive results.

Columns and labels:
Experiment in all cases: log2 fold change, soluble protein after heating vs DMSO (PISA); higher = thermal stabilisation; K562 cells, 10 uM, 30 min; active = over 0.2 and 3.5 SD of the protein, either way, in both replicates (recomputed)
[1] = compound: COC1=CC=C(C=C1)CN2C=CC3=C2C=C(C=C3)C(=O)NO
How it was run: (§1)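 Values are thermal stability changes relative to control samples and are taken from duplicates. They are stated as log2 fold changes. Before quantification by TMTpro 16plex LC-MS/MS with equalised channel sums, K562 cells at 2×10^6 cells/mL were treated with 10 μM compound for 30 min, heated in aliquots for 3 min across 48°C-58°C, pooled, extracted in PBS with 0.5% NP-40 at 4°C, and centrifuged at 21,000xg for 90 min to give the soluble supernatant.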

[2] = compound: CON(C)C(=O)N1N=C(c2cc(F)ccc2F)S[C@@]1(CCCN)c1ccccc1 [filanesib]
How it was run: as §1

[3] = compound: CO[C@H]1C[C@@H]2CC[C@@H](C)[C@@](O)(O2)C(=O)C(=O)N2CCCC[C@H]2C(=O)O[C@H]([C@H](C)C[C@@H]2CC[C@H](n3cnnn3)[C@H](OC)C2)CC(=O)[C@H](C)/C=C(\C)[C@@H](O)[C@@H](OC)C(=O)[C@H](C)C[C@H](C)/C=C/C=C/C=C/1C [zotarolimus]
How it was run: as §1

[4] = compound: COc1cc(C(=O)O)ccc1NC(=O)[C@@H]1N[C@@H](CC(C)(C)C)[C@](C#N)(c2ccc(Cl)cc2F)[C@H]1c1cccc(Cl)c1F [idasanutlin]
How it was run: as §1

[5] = compound: COc1cc(Nc2ncc3c(n2)-c2ccc(Cl)cc2C(c2c(F)cccc2OC)=NC3)ccc1C(=O)O [alisertib]
How it was run: as §1

[6] = compound: COc1cc2nc(-c3cc(F)ccc3O)nc(N[C@@H]3CNC[C@H]3C(C)(C)O)c2cc1OC
How it was run: as §1

[7] = compound: COc1cc2ncnc(Nc3ccc(F)c(Cl)c3)c2cc1OCCCN1CCOCC1 [gefitinib]
How it was run: as §1

[8] = compound: COc1cccc2cc(-c3nc([C@H]4CC[C@H](C(=O)O)CC4)n4ncnc(N)c34)[nH]c12
How it was run: as §1

[9] = compound: CS(=O)(=O)CCNCc1ccc(-c2ccc3ncnc(Nc4ccc(OCc5cccc(F)c5)c(Cl)c4)c3c2)o1 [lapatinib]
How it was run: as §1

[10] = compound: CS(=O)(=O)N1CCN(Cc2cc3nc(-c4cccc5[nH]ncc45)nc(N4CCOCC4)c3s2)CC1 [pictilisib]
How it was run: as §1

[11] = compound: CS(=O)(=O)c1ccc(-c2cnc(N)c(C(=O)Nc3ccccc3)n2)cc1
How it was run: as §1

[12] = compound: C[C@@H](Oc1cc(-c2cnn(C3CCNCC3)c2)cnc1N)c1c(Cl)ccc(F)c1Cl [crizotinib]
How it was run: as §1

[13] = compound: C[C@@H]1COCCN1C2=NC(=NC(=C2)C3(CC3)S(=O)(=O)C)C4=C5C=CNC5=CC=C4
How it was run: as §1

[14] = compound: C[C@H](C1=CC=C(C=C1)C(=O)NC2=C3C=CNC3=NC=C2)N
How it was run: as §1

[15] = compound: C[C@H](Nc1ncnc2nc[nH]c12)c1cc2cccc(Cl)c2c(=O)n1-c1ccccc1 [duvelisib]
How it was run: as §1

[16] = compound: Cc1cc(Nc2cc(CN3CCOCC3)c3nc(C)c(Cc4ccc(Cl)cc4F)n3n2)n[nH]1 [gandotinib]
How it was run: as §1

[17] = compound: Cc1cc(Nc2cc(N3CCN(C)CC3)nc(Sc3ccc(NC(=O)C4CC4)cc3)n2)n[nH]1 [tozasertib]
How it was run: as §1

[18] = compound: Cc1cc(SCc2sc(-c3ccc(C(F)(F)F)cc3)nc2C)ccc1OCC(=O)O
How it was run: as §1

[19] = compound: Cc1ccc(-n2nc(C(C)(C)C)cc2NC(=O)Nc2ccc(OCCN3CCOCC3)c3ccccc23)cc1 [doramapimod]
How it was run: as §1

[20] = compound: Cc1ccc(C(=O)N(CCCN)[C@@H](c2nc3cc(Cl)ccc3c(=O)n2Cc2ccccc2)C(C)C)cc1 [ispinesib]
How it was run: as §1

Sequence of UniProt O43164 (O43164 whole entry, looked up): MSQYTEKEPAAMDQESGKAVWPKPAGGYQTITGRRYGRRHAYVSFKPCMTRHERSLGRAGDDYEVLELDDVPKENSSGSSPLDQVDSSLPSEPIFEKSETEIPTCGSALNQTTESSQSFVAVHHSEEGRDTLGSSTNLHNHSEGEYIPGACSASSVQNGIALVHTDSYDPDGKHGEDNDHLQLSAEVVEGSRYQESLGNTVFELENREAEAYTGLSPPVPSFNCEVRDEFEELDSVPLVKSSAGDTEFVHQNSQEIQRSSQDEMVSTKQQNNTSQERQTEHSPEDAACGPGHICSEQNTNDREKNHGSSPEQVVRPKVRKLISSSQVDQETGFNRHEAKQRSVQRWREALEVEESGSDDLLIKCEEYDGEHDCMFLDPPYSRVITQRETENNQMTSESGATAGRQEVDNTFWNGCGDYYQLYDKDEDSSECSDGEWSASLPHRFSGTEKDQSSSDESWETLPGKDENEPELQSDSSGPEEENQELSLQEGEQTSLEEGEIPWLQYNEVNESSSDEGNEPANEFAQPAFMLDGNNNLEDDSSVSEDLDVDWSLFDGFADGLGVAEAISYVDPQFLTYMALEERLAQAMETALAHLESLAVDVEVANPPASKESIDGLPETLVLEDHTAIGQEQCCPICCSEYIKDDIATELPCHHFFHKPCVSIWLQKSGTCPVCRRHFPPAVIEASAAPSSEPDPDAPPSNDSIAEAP
Sequence of UniProt P09874 (P09874 whole entry, looked up): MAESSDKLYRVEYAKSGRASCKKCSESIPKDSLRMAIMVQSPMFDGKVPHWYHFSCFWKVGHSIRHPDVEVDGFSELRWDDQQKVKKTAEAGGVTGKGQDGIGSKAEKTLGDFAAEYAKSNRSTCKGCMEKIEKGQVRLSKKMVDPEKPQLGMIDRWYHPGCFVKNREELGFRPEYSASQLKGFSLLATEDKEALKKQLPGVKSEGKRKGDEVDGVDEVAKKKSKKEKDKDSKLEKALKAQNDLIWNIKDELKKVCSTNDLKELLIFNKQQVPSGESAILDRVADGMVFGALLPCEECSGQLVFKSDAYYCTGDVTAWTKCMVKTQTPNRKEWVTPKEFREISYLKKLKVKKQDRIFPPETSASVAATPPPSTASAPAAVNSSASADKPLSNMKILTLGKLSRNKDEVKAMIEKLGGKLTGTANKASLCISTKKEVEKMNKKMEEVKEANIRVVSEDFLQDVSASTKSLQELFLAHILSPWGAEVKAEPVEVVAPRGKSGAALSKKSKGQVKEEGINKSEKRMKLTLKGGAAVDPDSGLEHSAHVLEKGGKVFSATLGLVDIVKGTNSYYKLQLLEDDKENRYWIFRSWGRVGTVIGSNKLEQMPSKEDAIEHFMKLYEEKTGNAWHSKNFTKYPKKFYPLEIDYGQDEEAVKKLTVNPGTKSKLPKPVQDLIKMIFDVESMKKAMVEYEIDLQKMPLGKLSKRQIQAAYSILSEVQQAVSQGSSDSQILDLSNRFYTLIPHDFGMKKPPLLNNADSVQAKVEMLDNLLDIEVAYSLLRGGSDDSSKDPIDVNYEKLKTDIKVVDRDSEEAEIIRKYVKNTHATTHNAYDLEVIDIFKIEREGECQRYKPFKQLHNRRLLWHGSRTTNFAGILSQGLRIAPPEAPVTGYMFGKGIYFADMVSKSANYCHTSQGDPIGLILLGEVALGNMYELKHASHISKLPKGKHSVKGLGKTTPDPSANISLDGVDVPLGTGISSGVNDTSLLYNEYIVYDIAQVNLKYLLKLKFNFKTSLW
Sequence of UniProt Q8IWE5 (Q8IWE5 whole entry, looked up): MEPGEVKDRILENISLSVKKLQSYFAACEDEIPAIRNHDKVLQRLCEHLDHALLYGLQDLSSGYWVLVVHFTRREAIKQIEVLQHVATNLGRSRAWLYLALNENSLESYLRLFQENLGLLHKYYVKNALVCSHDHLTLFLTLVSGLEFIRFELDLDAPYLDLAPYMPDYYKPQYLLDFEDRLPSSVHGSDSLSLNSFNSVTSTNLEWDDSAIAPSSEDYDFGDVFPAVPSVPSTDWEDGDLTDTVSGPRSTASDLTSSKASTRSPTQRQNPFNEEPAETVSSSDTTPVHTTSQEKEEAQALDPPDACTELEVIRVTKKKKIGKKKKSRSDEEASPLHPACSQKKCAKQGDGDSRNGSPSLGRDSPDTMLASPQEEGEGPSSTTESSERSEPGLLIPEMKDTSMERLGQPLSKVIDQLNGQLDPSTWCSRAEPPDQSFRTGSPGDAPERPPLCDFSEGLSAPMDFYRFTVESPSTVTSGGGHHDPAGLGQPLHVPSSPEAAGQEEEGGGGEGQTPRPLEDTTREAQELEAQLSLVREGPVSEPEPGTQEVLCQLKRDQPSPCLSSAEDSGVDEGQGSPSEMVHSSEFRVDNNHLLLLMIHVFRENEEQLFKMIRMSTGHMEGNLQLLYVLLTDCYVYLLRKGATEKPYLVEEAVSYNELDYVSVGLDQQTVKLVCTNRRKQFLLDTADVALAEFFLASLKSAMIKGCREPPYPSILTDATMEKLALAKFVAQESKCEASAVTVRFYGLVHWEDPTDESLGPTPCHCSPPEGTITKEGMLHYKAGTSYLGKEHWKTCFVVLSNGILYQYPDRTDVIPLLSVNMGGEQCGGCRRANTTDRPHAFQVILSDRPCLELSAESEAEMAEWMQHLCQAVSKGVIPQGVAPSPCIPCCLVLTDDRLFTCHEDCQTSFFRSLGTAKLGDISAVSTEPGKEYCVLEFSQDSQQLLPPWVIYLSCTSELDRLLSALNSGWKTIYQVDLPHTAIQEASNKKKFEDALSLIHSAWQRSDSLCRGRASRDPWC
Sequence of UniProt O60256 (O60256 whole entry, looked up): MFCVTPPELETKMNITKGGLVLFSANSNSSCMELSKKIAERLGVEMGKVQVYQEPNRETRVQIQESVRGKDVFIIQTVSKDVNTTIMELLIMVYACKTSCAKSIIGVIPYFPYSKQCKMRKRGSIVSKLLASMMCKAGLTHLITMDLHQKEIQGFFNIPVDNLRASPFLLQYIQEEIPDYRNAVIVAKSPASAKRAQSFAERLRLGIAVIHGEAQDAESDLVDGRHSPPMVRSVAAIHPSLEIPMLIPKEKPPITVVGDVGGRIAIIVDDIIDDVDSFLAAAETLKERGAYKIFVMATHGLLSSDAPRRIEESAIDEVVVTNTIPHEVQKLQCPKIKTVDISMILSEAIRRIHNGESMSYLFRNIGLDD
Sequence of UniProt O00625 (O00625 whole entry, looked up): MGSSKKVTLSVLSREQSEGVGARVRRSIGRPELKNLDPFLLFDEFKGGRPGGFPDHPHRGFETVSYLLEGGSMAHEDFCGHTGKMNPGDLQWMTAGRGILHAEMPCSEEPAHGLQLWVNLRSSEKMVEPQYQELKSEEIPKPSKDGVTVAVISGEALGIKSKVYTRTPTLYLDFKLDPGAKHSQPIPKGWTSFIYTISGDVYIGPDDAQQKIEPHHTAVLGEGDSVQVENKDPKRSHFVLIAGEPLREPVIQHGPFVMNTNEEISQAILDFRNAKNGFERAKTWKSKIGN
Sequence of UniProt Q9Y5Y5 (Q9Y5Y5 whole entry, looked up): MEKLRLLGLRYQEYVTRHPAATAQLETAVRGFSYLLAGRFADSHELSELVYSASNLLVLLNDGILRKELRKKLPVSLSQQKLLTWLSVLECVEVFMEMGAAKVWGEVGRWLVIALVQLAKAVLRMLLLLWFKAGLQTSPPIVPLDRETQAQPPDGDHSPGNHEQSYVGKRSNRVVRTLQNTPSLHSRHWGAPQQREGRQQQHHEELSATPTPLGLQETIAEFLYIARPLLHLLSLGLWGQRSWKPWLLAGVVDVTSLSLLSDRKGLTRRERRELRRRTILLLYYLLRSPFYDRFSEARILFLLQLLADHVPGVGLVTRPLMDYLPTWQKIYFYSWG
Sequence of UniProt Q9BTU6 (Q9BTU6 whole entry, looked up): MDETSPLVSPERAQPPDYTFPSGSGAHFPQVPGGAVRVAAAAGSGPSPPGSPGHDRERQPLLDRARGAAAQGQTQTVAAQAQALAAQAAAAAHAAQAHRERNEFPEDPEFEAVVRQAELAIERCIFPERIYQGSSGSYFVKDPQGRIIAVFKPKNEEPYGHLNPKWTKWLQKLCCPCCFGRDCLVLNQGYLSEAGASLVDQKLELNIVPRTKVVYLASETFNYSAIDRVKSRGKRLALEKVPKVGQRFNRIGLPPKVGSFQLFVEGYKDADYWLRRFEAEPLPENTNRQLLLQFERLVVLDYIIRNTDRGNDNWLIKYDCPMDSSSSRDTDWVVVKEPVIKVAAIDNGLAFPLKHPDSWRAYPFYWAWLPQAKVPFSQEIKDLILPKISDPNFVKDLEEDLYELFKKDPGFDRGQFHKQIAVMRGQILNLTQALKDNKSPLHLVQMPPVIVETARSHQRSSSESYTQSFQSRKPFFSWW
Sequence of UniProt O00231 (O00231 whole entry, looked up): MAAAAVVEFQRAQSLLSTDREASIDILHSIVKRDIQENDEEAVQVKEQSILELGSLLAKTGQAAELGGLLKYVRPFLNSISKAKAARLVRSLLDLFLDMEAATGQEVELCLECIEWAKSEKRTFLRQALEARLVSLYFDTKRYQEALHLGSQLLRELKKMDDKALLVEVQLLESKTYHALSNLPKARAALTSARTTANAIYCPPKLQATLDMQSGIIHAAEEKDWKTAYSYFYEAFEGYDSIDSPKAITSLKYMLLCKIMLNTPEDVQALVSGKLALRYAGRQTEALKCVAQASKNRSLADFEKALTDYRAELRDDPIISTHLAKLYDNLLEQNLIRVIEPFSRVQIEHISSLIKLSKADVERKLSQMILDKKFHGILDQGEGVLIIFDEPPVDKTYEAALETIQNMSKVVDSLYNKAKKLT

Target	log2 fold change [1]	log2 fold change [2]	log2 fold change [3]	log2 fold change [4]	log2 fold change [5]	log2 fold change [6]	log2 fold change [7]	log2 fold change [8]	log2 fold change [9]	log2 fold change [10]	log2 fold change [11]	log2 fold change [12]	log2 fold change [13]	log2 fold change [14]	log2 fold change [15]	log2 fold change [16]	log2 fold change [17]	log2 fold change [18]	log2 fold change [19]	log2 fold change [20]
PIR (UniProt O00625)	-0.338 (active)	0.015	0.011	0.033	-0.038	0.085	0.061	0.011	0.018	0.077	0.004	0.042	0.019	-0.085	0.013	0.048	0.027	0.057	0.095	0.045
PEX16 isoform 2 (UniProt Q9Y5Y5)	0.146	-0.152	0.016	-0.076	-0.011	-0.227	-0.021	0.193	0.05	-0.089	-0.001	-0.142	0.052	-0.072	0.096	-0.104	0.018	0.057	0.106	-0.23
PJA2 (UniProt O43164)	-0.022	0.004	-0.071	0.11	-0.008	0.024	-0.016	0.001	-0.001	-0.049	0.032	-0.042	-0.126	0.091	-0.021	0.097	-0.018	-0.118	0.033	-0.098
PRPSAP2 (UniProt O60256)	-0.168	0.084	0.029	0.012	-0.078	0.011	-0.022	0.025	-0.011	-0.233 (active)	0	0.01	0.112	-0.016	-0.013	0.114	0.038	0.023	-0.007	0.012
PSMD11 (UniProt O00231)	0.018	-0.011	0.028	0.004	-0.058	-0.052	-0.043	-0.071	0.086	0.003	0.036	-0.024	-0.035	0.074	-0.04	0.046	0.08	0.07	0.013	0.045
PLEKHM2 (UniProt Q8IWE5)	0.007	-0.09	0.053	-0.083	0.044	-0.041	0.075	-0.041	0.084	0.011	0.023	-0.162	0.02	-0.047	0.044	-0.06	0.144	0.04	0.064	-0.02
PARP1 (UniProt P09874)	0.091	-0.043	0.048	-0.047	0.039	0.147	0.062	-0.062	-0.082	0.008	0.088	0.037	0.007	0.012	0.102	-0.029	0.08	0.165	-0.065	-0.126
PI4K2A (UniProt Q9BTU6)	0.012	-0.066	-0.037	-0.044	-0.006	-0.015	-0.027	0.005	0	0.049	0.031	-0.185	0.032	0	0.043	-0.004	-0.009	0.001	0.015	-0.244 (active)
